Results filed as inconclusive are left out. Activity calls are given as the source filed them. The call rests on the fitted dose curve; in most records, active means well fitted curve in the direction sought with a large enough effect; inconclusive means small, poorly fitted or top-dose-only effect, or another doubt; inactive means no such curve, though single readings can be large; an effect the other way counts as inactive or inconclusive.
Key:
[1] = qHTS of pediatric cancer cell lines to identify multiple opportunities for drug repurposing: Primary screen for Rh18 cells (AID 1347102); further: nearly all actives have a fitted effect of over 65% in size; further: potency means the concentration at half of the fitted maximal effect
In short: (§1)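 Cells (500-1,000/well) rested 5 h, then received compounds for 48 h; metabolically active cells were measured by CellTiter-Glo luminescence. Final concentrations spanned up to 46 µM (MIPE, 11-point) or 0.59 nM-46 µM (NPC, 8-point) in primary screens, 11-point in follow-ups.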

[2] = qHTS of pediatric cancer cell lines to identify multiple opportunities for drug repurposing: Primary screen for OHS-50 cells (AID 1347103); further: nearly all actives have a fitted effect of over 40% in size; further: potency means the concentration at half of the fitted maximal effect
In short: as §1

[3] = qHTS of pediatric cancer cell lines to identify multiple opportunities for drug repurposing: Primary screen for RD cells (AID 1347104); further: nearly all actives have a fitted effect of over 55% in size; further: potency means the concentration at half of the fitted maximal effect
In short: (§2)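 Primary screen of approved and investigational compounds on cells in growth media at 37 degrees C, 5% CO2. MIPE set at 11-point and NPC set at 8-point dilutions; viability scored by ATP-based luminescence at 48 hours.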

[4] = qHTS of pediatric cancer cell lines to identify multiple opportunities for drug repurposing: Primary screen for control Hh wild type fibroblast cells (AID 1347106);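 further: a drop in luminescence marks cytotoxicity and a rise apparent proliferation; nearly all actives have a fitted effect of over 55% in size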
In short: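 Viability after 48 h compound treatment at 37C, 500-1,000 cells/well, read as ATP luminescence with CellTiter-Glo. Primary screens used 11-point (MIPE, 0.78 nM-46 µM) or 8-point (NPC, 0.59 nM-46 µM) final concentrations; follow-up screens used 11-point dilutions.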

[5] = qHTS of pediatric cancer cell lines to identify multiple opportunities for drug repurposing: Primary screen for Rh30 cells (AID 1347107); further: nearly all actives have a fitted effect of over 75% in size; further: potency means the concentration at half of the fitted maximal effect
In short: as §1

[6] = qHTS of pediatric cancer cell lines to identify multiple opportunities for drug repurposing: Primary screen for Rh41 cells (AID 1347108); further: nearly all actives have a fitted effect of over 70% in size; further: potency means the concentration at half of the fitted maximal effect;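 on activity change, negative = cytotoxic: luminescence drop marks cytotoxic hits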
In short: as §2

[7] = qHTS of pediatric cancer cell lines to identify multiple opportunities for drug repurposing: Confirmatory screen for A673 cells (AID 1347110);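 further: cells exposed to compound for 48 h before the viability read; nearly all actives have a fitted effect of over 65% in size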; further: potency means the concentration at half of the fitted maximal effect
In short: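 qHTS titration format: primary MIPE 0.78 nM-46 µM (11 pts), NPC 0.59 nM-46 µM; confirmation 11 pts. 48 h, CTG luminescence.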

[8] = qHTS of pediatric cancer cell lines to identify multiple opportunities for drug repurposing: Confirmatory screen for SK-N-MC cells (AID 1347111);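 further: cells exposed to compound for 48 h before the readout; nearly all actives have a fitted effect of over 70% in size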; further: potency means the concentration at half of the fitted maximal effect
In short: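 Seed 500-1,000 cells/well; rest 5 h at 37 degrees C. Pin-transfer compounds, 11-point titration. Incubate 48 h. Add CellTiter-Glo, 15 min RT, read luminescence.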

[9] = qHTS of pediatric cancer cell lines to identify multiple opportunities for drug repurposing: Confirmatory screen for BT-12 cells (AID 1347112); further: nearly all actives have a fitted effect of over 55% in size; further: potency means the concentration at half of the fitted maximal effect
In short: as §1

[10] = qHTS of pediatric cancer cell lines to identify multiple opportunities for drug repurposing: Confirmatory screen for LAN-5 cells (AID 1347113); further: nearly all actives have a fitted effect of over 65% in size; further: potency means the concentration at half of the fitted maximal effect
In short: as §1

[11] = qHTS of pediatric cancer cell lines to identify multiple opportunities for drug repurposing: Confirmatory screen for DAOY cells (AID 1347114); further: nearly all actives have a fitted effect of over 65% in size; further: potency means the concentration at half of the fitted maximal effect
In short: (§3)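 Viability measured as metabolically active cells via CellTiter-Glo luminescence following 48 hours of compound exposure, 11-point dilutions in confirmatory testing. 500-1,000 cells/well plated 5 hours before dosing; controls were DMSO and 2.3 µM bortezomib.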

[12] = qHTS of pediatric cancer cell lines to identify multiple opportunities for drug repurposing: Confirmatory screen for NB-EBc1 cells (AID 1347115);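 further: cells exposed to compound for 48 h before the viability read; nearly all actives have a fitted effect of over 45% in size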; further: potency means the concentration at half of the fitted maximal effect
In short: as §1

[13] = qHTS of pediatric cancer cell lines to identify multiple opportunities for drug repurposing: Confirmatory screen for BT-37 cells (AID 1347117); conditions: BT-37 pediatric cancer cells, viability; activity change, negative = cytotoxic: at 45.9 µM (top of the series); further: nearly all actives have a fitted effect of over 55% in size; further: potency means the concentration at half of the fitted maximal effect
In short: as §1

[14] = qHTS of pediatric cancer cell lines to identify multiple opportunities for drug repurposing: Confirmatory screen for MG 63 (6-TG R) cells (AID 1347119); further: nearly all actives have a fitted effect of over 55% in size; further: potency means the concentration at half of the fitted maximal effect
In short: as §1

[15] = qHTS of pediatric cancer cell lines to identify multiple opportunities for drug repurposing: Confirmatory screen for control Hh wild type fibroblast cells (AID 1347121); further: nearly all actives have a fitted effect of over 70% in size; further: potency means the concentration at half of the fitted maximal effect
In short: as §1

[16] = qHTS of pediatric cancer cell lines to identify multiple opportunities for drug repurposing: Confirmatory screen for U-2 OS cells (AID 1347122); further: nearly all actives have a fitted effect of over 65% in size; further: potency means the concentration at half of the fitted maximal effect
In short: as §1

[17] = qHTS of pediatric cancer cell lines to identify multiple opportunities for drug repurposing: Primary screen for MG 63 (6-TG R) cells (AID 1347105); further: nearly all actives have a fitted effect of over 50% in size; further: potency means the concentration at half of the fitted maximal effect
In short: as §2

[18] = qHTS of pediatric cancer cell lines to identify multiple opportunities for drug repurposing: Confirmatory screen for NB1643 cells (AID 1347109); further: nearly all actives have a fitted effect of over 45% in size; further: potency means the concentration at half of the fitted maximal effect
In short: as §1

[19] = qHTS of pediatric cancer cell lines to identify multiple opportunities for drug repurposing: Confirmatory screen for SJ-GBM2 cells (AID 1347116); further: nearly all actives have a fitted effect of over 60% in size; further: potency means the concentration at half of the fitted maximal effect
In short: as §3

[20] = qHTS of pediatric cancer cell lines to identify multiple opportunities for drug repurposing: Confirmatory screen for TC32 cells (AID 1347118)
In short: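 Luminescent CellTiter-Glo read-out of metabolically active TC32 cells after 48 h compound exposure. Primary: MIPE 11-point, 0.78 nM–46 µM; NPC 8-point, 0.59 nM–46 µM. Confirmatory: 11-point dilutions.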

Measured: Potency

Cc1noc(-c2ccc(CSCCC(=O)O)cc2)c1NC(=O)OC(C)c1ccccc1Cl (centres undefined)
inactive: [1] | [2] | [3] | [4] | [5] | [6]

Cc1[nH]c(C=C2C(=O)Nc3ccccc32)c(C)c1CCC(=O)O
active: [1] 23500 nM | [2] 1220 nM | [3] 18700 nM
not listed: [5] | [6] | [17] | [18] | [19] | [20]
inactive: all other assays above

CN[C@@H]1C[C@H]2O[C@@](C)([C@H]1OC)n1c3ccccc3c3c4c(c5c6ccccc6n2c5c31)C(=O)N[C@H]4O
active: [1] 590 nM | [2] 217 nM | [3] 1050 nM | [17] 187 nM | [6] 5900 nM | [18] 737 nM | [7] 369 nM | [8] 233 nM | [10] 928 nM | [11] 1470 nM | [12] 2610 nM | [19] 2610 nM | [13] 2610 nM | [20] 414 nM | [14] 104 nM | [15] 10400 nM | [16] 369 nM

CC(C)NC[C@@H](C(=O)N1CCN(c2ncnc3c2[C@H](C)C[C@H]3O)CC1)c1ccc(Cl)cc1
inactive: [9] | [11] | [15]
active: [1] 5900 nM | [2] 193 nM | [3] 1180 nM | [17] 3720 nM | [6] 332 nM | [8] 2930 nM | [10] 2930 nM | [14] 11700 nM

COc1cc(C[C@@H](CO)[C@H](CO)Cc2ccc(O)c(OC)c2)ccc1O
active: [1] 4180 nM | [2] 9680 nM | [3] 526 nM | [17] 935 nM | [5] 469 nM | [6] 935 nM | [8] 8270 nM
inactive: [9] | [12] | [13] | [14] | [15]

N=c1ccn2c(n1)O[C@H]1[C@@H](O)[C@@H](CO)O[C@H]12
inactive: [1] | [17]
active: [2] 2730 nM

C#CCC(Cc1cnc2nc(N)nc(N)c2n1)c1ccc(C(=O)N[C@@H](CCC(=O)O)C(=O)O)cc1 (some centres undefined)
active: [2] 109 nM | [3] 74.3 nM | [7] 65.7 nM | [8] 52.2 nM | [9] 104 nM | [11] 117 nM | [12] 369 nM
inactive: [1] | [5] | [6] | [18] | [10] | [14] | [15]

Cc1ccccc1C(=O)Nc1ccc(C(=O)N2CCCC(O)c3cc(Cl)ccc32)c(C)c1 (centres undefined)
inactive: [1] | [2] | [3] | [4] | [5] | [6]

CC(C)(O)Cn1c(NC(=O)c2ccc(-c3cn[nH]c3)s2)nc2cc(CN3CCOCC3)ccc21
active: [1] 1870 nM | [2] 1220 nM | [3] 1870 nM | [17] 3720 nM | [6] 1180 nM | [7] 1170 nM | [8] 1310 nM | [9] 1040 nM | [10] 1040 nM | [11] 2610 nM | [12] 1040 nM | [13] 737 nM | [20] 1310 nM | [14] 1170 nM | [15] 5220 nM
inactive: [5]

O=C1NC(=O)[C@@H](c2cn3c4c(cccc24)CCC3)[C@H]1c1c[nH]c2ccccc12
inactive: [1] | [5]
active: [2] 863 nM | [3] 235 nM | [7] 2330 nM | [8] 928 nM | [11] 2080 nM | [13] 1850 nM | [20] 827 nM | [14] 1170 nM | [16] 1170 nM

COc1cc(C)c(Sc2cnc(NC(=O)c3ccc(CNC(C)C(C)(C)C)cc3)s2)cc1C(=O)N1CCN(C(C)=O)CC1 (centres undefined)
active: [1] 14800 nM | [2] 4850 nM | [3] 14800 nM | [17] 14800 nM | [6] 7430 nM

C[C@H](O)[C@@H]1C(=O)N2C(C(=O)O)=C(S[C@@H]3CN[C@H](CNS(N)(=O)=O)C3)[C@@H](C)[C@@H]12
inactive: [1] | [2] | [17] | [4] | [6]

COc1cc(OC)c(NC(=O)Nc2cc(C)on2)cc1Cl
inactive: [1] | [3] | [17] | [4] | [5]

CCOC(=O)[C@@H](N)Cc1ccc(-c2cc(O[C@H](c3ccc(Cl)cc3-n3ccc(C)n3)C(F)(F)F)nc(N)n2)cc1
active: [1] 23500 nM | [2] 24300 nM | [8] 32900 nM | [10] 23300 nM | [20] 23300 nM
inactive: [4] | [11] | [19] | [15]

From PubChem BioAssay (NCATS)
